Records with an inconclusive call do not appear. Entries that show only a call come without a potency. Unmarked numbers belong to inactive results. Active and inactive are the calls of the source. Unless noted, calls come from the whole dose curve; as a rule, active = well fitted curve in the direction sought with a large enough effect in the repeat runs; inconclusive = weak or mixed curves; inactive = no such curve, though single readings can be large; an effect the other way counts as inactive or inconclusive.
Columns and labels:
[1] = qHTS assay to identify small molecule antagonists of the vitamin D receptor (VDR) signaling pathway - cell viability counter screen (AID 743225); conditions: VDR-bla HEK293T viability, CellTiter-Glo luminescence, 16 h; series mostly up to 61 µM; note: nearly all actives have a fitted effect of over 50% in size
Method in brief: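 Read-out: CellTiter-Glo luminescence measured 30 min after reagent addition at room temperature. Cells were VDR-bla HEK 293T exposed 16 h at 37C, 5% CO2, to compound with 3 nM final calcitriol agonist.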

[2] = qHTS assay to identify small molecule agonists of the NFkB signaling pathway - cell viability counter screen (AID 1159515; calls by dose curve; note: nearly all actives have a fitted effect of over 55% in size); conditions: NFkB-bla ME-180 viability, CellTiter-Glo luminescence, 5 h; series mostly up to 61 µM
Method in brief: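 Counter screen run alongside the NFkB-bla agonist assay: ME-180 reporter cells exposed to compounds for 5 hr, then lysed with CellTiter-Glo in the same wells. Luminescence, read after 30 min, reflects viable cells.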

[3] = qHTS assay to identify small molecule agonists of the endoplasmic reticulum stress response signaling pathway (AID 1159516; active = well fitted activation curve with a large enough effect in the signal ratio in the repeat runs, not every such curve was filed as active; the % refers to the signal ratio); conditions: ESRE-bla HeLa, ER stress beta-lactamase reporter, 5 h; series mostly up to 61 µM
Method in brief: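 For this screen, HeLa cells stably carrying beta-lactamase under the ER stress response element received test compounds, positive controls or DMSO for 5 hr at 37 C; B/G FRET substrate was then added and dual-wavelength emission recorded.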

[4] = qHTS assay to identify small molecule agonists of the endoplasmic reticulum stress response signaling pathway - cell viability counter screen (AID 1159517; calls by dose curve; note: nearly all actives have a fitted effect of over 50% in size); conditions: ESRE-bla HeLa viability, CellTiter-Glo luminescence, 5 h; series mostly up to 61 µM
Method in brief: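 Steps: seed 1,500 ESRE-bla HeLa cells per well; incubate overnight at 37 C, 5% CO2; add compounds in DMSO for 5 hr; run FRET substrate 2 hr RT; add CellTiter-Glo, wait 30 min, read luminescence.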

[5] = qHTS assay to identify small molecule antagonists of the retinoid-related orphan receptor gamma (ROR-gamma) signaling pathway - cell viability counter screen (AID 1159520); conditions: Tet-on RORgamma CHO cells viability, ATP luminescence, 16 h; series mostly up to 92.4 µM; note: nearly all actives have a fitted effect of over 50% in size
Method in brief: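 Tet-on ROR gamma CHO cells were given compounds for 2 hr, then doxycycline hyclate at 1 uM final, and incubated 16 hr at 37 C. Viability was measured as ATP content by CellTiter-Glo luminescence.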

[6] = qHTS assay to identify small molecule agonists of the AP-1 signaling pathway - cell viability counter screen (AID 1159525; calls by dose curve; note: nearly all actives have a fitted effect of over 55% in size); conditions: ME-180 AP-1-bla cells viability, ATP luminescence, 5 h; series mostly up to 76.8 µM
Method in brief: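 Same-well cytotoxicity counter screen of the Tox21 10K library in ME-180 cells. The readout is ATP-dependent luminescence after 5 h compound treatment. Data are normalised to DMSO and tetra n-octyl ammonium bromide controls.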

[7] = qHTS assay to identify small molecule agonists of the AP-1 signaling pathway (AID 1159526; calls by dose curve); conditions: ME-180 (cervical carcinoma) AP-1-bla reporter, beta-lactamase FRET ratio, 5 h; series mostly up to 76.8 µM
[8] = qHTS assay to identify small molecule agonists of the RXR signaling pathway - cell viability counter screen (AID 1159529); conditions: RXR-alpha-bla HEK293T viability, CellTiter-Glo, 16 h; series mostly up to 76.8 µM; note: nearly all actives have a fitted effect of over 50% in size
Method in brief: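 HEK 293T RXRa-bla cells, 2% CS-FBS; 5 h settle; cpd 16 h 37 C, 5% CO2; CellTiter-Glo 30 min RT, luminescence. Tetraoctyl ammonium bromide as positive control.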

[9] = qHTS assay to identify small molecule antagonists of the retinoid acid receptor (RAR) signaling pathway - cell viability counter screen (AID 1159551); conditions: C3RL4 cells viability, ATP luminescence (CellTiter-Glo), 6 h; series mostly up to 92.4 µM; note: nearly all actives have a fitted effect of over 35% in size
Method in brief: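 Measured by luminescent ATP detection, viability reflects C3RL4 cells treated 6 h at 37 C with test chemicals in the presence of 1 uM (final) retinol.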

[10] = qHTS assay to identify small molecule antagonists of the estrogen related receptor (ERR) signaling pathway from Tox21 library - cell viability counter screen (AID 1224834); conditions: ERR reporter cells viability, CellTiter-Fluor, 17.5 h; series mostly up to 92.4 µM; note: nearly all actives have a fitted effect of over 30% in size; note: potency is the fitted concentration of half-maximal effect
Method in brief: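 Seeded ERR cells were rested 6 h at 37 C/5% CO2 before compounds, positive and negative controls or DMSO were added. Incubation continued for 17.5 h, and viability was then quantified by CellTiter-Fluor fluorescence.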

[11] = target: Retinoic acid receptor RXR-alpha (Homo sapiens) (UniProt P19793); assay: qHTS assay to identify small molecule agonists of the RXR signaling pathway (AID 1159527; calls by dose curve; note: nearly all actives have a fitted effect of over 35% in size; note: potency is the fitted concentration of half-maximal effect); conditions: HEK293T RXRa-UAS-bla, beta-lactamase ratio, 16 h; series mostly up to 76.8 µM
Sequence of Retinoic acid receptor RXR-alpha (Homo sapiens) (P19793 whole entry, looked up): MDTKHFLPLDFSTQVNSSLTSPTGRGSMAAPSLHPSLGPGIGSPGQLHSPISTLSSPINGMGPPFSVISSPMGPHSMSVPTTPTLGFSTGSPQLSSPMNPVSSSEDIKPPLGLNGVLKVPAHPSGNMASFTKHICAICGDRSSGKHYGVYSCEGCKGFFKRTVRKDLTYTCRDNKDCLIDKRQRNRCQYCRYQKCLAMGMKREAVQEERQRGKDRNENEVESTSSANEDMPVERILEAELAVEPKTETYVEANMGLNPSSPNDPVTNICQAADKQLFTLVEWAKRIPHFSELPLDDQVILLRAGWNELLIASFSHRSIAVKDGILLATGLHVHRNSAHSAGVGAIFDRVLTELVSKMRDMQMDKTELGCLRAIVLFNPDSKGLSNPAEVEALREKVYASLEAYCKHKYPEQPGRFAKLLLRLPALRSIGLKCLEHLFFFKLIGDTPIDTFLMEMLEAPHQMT
Method in brief: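 Read-out: beta-lactamase FRET ratio (405 nm excitation, 460 and 530 nm emission) after 2 hr substrate loading at room temperature. Cells were RXR-alpha-UAS-bla HEK 293T treated with compounds for 16 hr in 2% charcoal-stripped FBS medium.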

[12] = qHTS assay to identify small molecule antagonists of the retinoic acid receptor (RAR) signaling pathway (AID 1159552; note: nearly all actives have a fitted effect of over 50% in size); conditions: C3RL4 RARE luciferase reporter, retinol-stimulated, 6 h; series mostly up to 92.4 µM
Method in brief: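 Cells of the C3RL4 line were seeded, incubated overnight, then dosed with compounds in DMSO followed immediately by retinol (1 uM final). Six hours later luciferase detection reagent went in; signal was measured after 30 min at RT.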

[13] = qHTS assay to identify small molecule antagonists of the estrogen related receptor (ERR) signaling pathway - cell viability counter screen (AID 1224818); conditions: ERR reporter cell line viability counter screen; series mostly up to 46.1 µM
Method in brief: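 Compounds dissolved in DMSO were applied to ERR cells seeded at 2,000 per well 6 h earlier. Cell viability followed 17.5 h later via 30-min CellTiter-Fluor fluorescence.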

[14] = qHTS assay to identify small molecule antagonists of the estrogen related receptor signaling pathway with the pleiotropic PPARgamma coactivator (PGC) cell viability counter screen (AID 1224822); conditions: ERR/PGC reporter cell line viability counter screen; series mostly up to 46.1 µM
Method in brief: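 Counter screen for cell viability: PGC/ERR cells, 6 h pre-incubation after plating, 17.5 h compound exposure at 37 C, fluorescence from CellTiter-Fluor after 30 min.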

[15] = qHTS assay to identify small molecule agonists of the retinoic acid receptor (RAR) signaling pathway (AID 1159553); conditions: C3RL4 RARE luciferase reporter, agonist, 6 h; series mostly up to 73.3 µM
Method in brief: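 6 hr compound exposure (DMSO vehicle) of overnight-plated C3RL4 RARE-luc cells at 37 C; luminescence quantified after 30 min RT with luciferase reagent.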

[16] = target: Nuclear receptor ROR-gamma (Homo sapiens) (UniProt P51449); assay: qHTS assay to identify small molecule antagonists of the retinoid-related orphan receptor gamma (ROR-gamma) signaling pathway (AID 1159521; note: nearly all actives have a fitted effect of over 50% in size; note: potency is the fitted concentration of half-maximal effect); conditions: Tet-on RORgamma CHO cells, RORE-luciferase, 16 h; series mostly up to 92.4 µM
Method in brief: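 CHO Tet-on RORγ, RORE-luc reporter. Cpd 2 h pre-incubation, then dox hyclate 1 uM final, 16 h, 37 C/5% CO2. ONE-Glo luminescence; decrease = antagonist.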

SMILES	Potency [1]	Potency [2]	Potency [3]	Potency [4]	Potency [5]	Potency [6]	Potency [7]	Potency [8]	Potency [9]	Potency [10]	Potency [11]	Potency [12]	outcome [13]	outcome [14]	Potency [15]	Potency [16]
Cn1c(=O)cc(Oc2ccc(F)cc2F)c2cnc(NCC(C)(C)O)nc21	inactive	inactive	inactive	inactive	inactive	inactive	inactive	inactive	inactive	–	–	–	–	–	–	–
NC(=O)C(c1ccccc1)(c1ccccc1)[C@@H]1CCN(CCc2ccc3c(c2)CCO3)C1	inactive	inactive	inactive	inactive	inactive	inactive	inactive	inactive	inactive	inactive	–	–	–	–	–	–
CCOC(=O)C1=C[C@]2(CC)CCCN3CCc4c(n1c1ccccc41)[C@@H]32	inactive	inactive	inactive	inactive	inactive	inactive	–	inactive	inactive	–	inactive	inactive	inactive	inactive	–	–
CCCCc1ncc(/C=C(\Cc2cccs2)C(=O)O)n1Cc1ccc(C(=O)O)cc1	inactive	inactive	inactive	inactive	inactive	inactive	–	inactive	inactive	inactive	inactive	inactive	inactive	inactive	inactive	–
CCCCCCCCCCO[C@@H]1O[C@H](CO)[C@@H](O)[C@H](O)[C@H]1O	–	inactive	inactive	inactive	inactive	inactive	inactive	–	–	inactive	–	inactive	–	–	inactive	–
Cc1oc(-c2ccccc2)nc1CCOc1cccc2c1ccn2CCC(=O)O	inactive	inactive	inactive	inactive	inactive	inactive	–	–	inactive	30.6 µM (active)	17.4 µM (active)	inactive	–	–	inactive	–
CCCCc1nc2cccnc2n1Cc1ccc(-c2ccccc2-c2nnn[nH]2)cc1	inactive	inactive	inactive	inactive	inactive	inactive	inactive	inactive	–	–	–	–	–	–	–	–
C[C@H]1C[C@H]2[C@@H]3CCC4=CC(=O)C=C[C@]4(C)[C@@]3(Cl)[C@@H](O)C[C@]2(C)[C@@]1(O)C(=O)CO	inactive	inactive	inactive	inactive	inactive	inactive	inactive	–	inactive	inactive	–	–	–	–	–	–
CC(=O)[O][Al]	inactive	inactive	inactive	inactive	inactive	inactive	inactive	inactive	–	inactive	–	–	–	–	inactive	–
C=CCOC(=O)CCC1CCCCC1	inactive	inactive	inactive	inactive	inactive	inactive	inactive	inactive	inactive	inactive	–	–	–	–	–	–
CCC(C)c1cc(C(C)(C)C)c(O)c(C(C)(C)C)c1 (stereo unspecified)	inactive	inactive	inactive	inactive	inactive	inactive	–	inactive	inactive	inactive	0.958 µM (active)	–	–	–	inactive	–
O=C1[C@H]2CCCC[C@H]2C(=O)N1CCCCN1CCN(c2nsc3ccccc23)CC1	inactive	inactive	inactive	inactive	inactive	inactive	inactive	–	–	29.8 µM (active)	–	inactive	–	–	inactive	–
S=C([S-])NCCNC(=S)[S-].[Mn+2]	inactive	inactive	inactive	inactive	inactive	inactive	inactive	–	inactive	inactive	–	–	–	–	–	–
CN1C[C@H]2c3ccccc3Oc3ccc(Cl)cc3[C@@H]2C1	inactive	inactive	inactive	inactive	inactive	inactive	–	inactive	inactive	inactive	inactive	inactive	–	–	inactive	–
O=C(Nc1ccc(S(=O)(=O)N2CCOCC2)cc1)c1cc(Cl)ccc1NS(=O)(=O)c1ccc(Cl)s1	–	inactive	inactive	inactive	inactive	inactive	–	inactive	inactive	inactive	inactive	–	–	–	inactive	–
OC(CN1CCC(Cc2ccc(F)cc2)CC1)c1ccc(Cl)cc1 (stereo unspecified)	–	inactive	inactive	inactive	inactive	inactive	–	inactive	inactive	inactive	–	inactive	inactive	inactive	–	–
COc1ccc(-c2nc3ccc(C4=NNC(=O)CC4C)cc3[nH]2)cc1 (stereo unspecified)	–	inactive	inactive	inactive	–	inactive	inactive	inactive	inactive	13.3 µM (active)	–	inactive	–	–	–	inactive
CCOc1ccc(N)c([N+](=O)[O-])c1	inactive	inactive	inactive	inactive	–	inactive	inactive	inactive	–	–	inactive	inactive	–	–	inactive	inactive
Cc1nn(C)c(Oc2ccccc2)c1/C=N/OCc1ccc(C(=O)OC(C)(C)C)cc1	–	inactive	inactive	inactive	–	inactive	inactive	inactive	inactive	inactive	–	inactive	–	–	inactive	0.486 µM (active)
C[C@H](CCC(=O)O)[C@H]1CC[C@H]2[C@@H]3CC[C@@H]4C[C@H](O)CC[C@]4(C)[C@H]3C[C@H](O)[C@]12C	–	inactive	inactive	inactive	inactive	inactive	–	–	–	–	–	inactive	–	–	inactive	–
CNCCCN1c2ccccc2CCc2ccccc21	–	inactive	inactive	inactive	inactive	inactive	–	–	inactive	–	–	–	inactive	–	–	–
